The results in this text go back to ChEMBL document CHEMBL3433997, “St. Jude Leishmania screening dataset” (2016).

What all share (format): functional
The target in test [1] is Solute carrier family 2, facilitated glucose transporter member 1 (Homo sapiens) (UniProt P11166). Briefly: ST_JUDE_LEISH: Cytotoxicity at 2uM final concentration against transgenic Leishmania Mexicana promastigotes LmGLUT1 that are glucose transport deficient and complemented with the human glucose transporter GLUT1. Activity is measured by DNA content using SYBR green in vitro.

The target of test [2] is Hexose transporter 1 (Plasmodium falciparum) (UniProt O97467). Briefly: ST_JUDE_LEISH: Cytotoxicity at 2uM final concentration against transgenic Leishmania Mexicana promastigotes LmPfHT that are glucose transport deficient and complemented with the Plasmodium falciparum hexose transporter. Activity is measured by DNA content using SYBR green in vitro.
In test [3] the target is Glucose transporter (Leishmania mexicana) (UniProt O61059). Put plainly: ST_JUDE_LEISH: Cytotoxicity at 2uM final concentration against transgenic Leishmania Mexicana promastigotes LmGT2 that are glucose transport deficient and complemented with the L. Mexicana glucose transporter 2. Activity is measured by DNA content using SYBR green in vitro.

Sequence of Solute carrier family 2, facilitated glucose transporter member 1 (Homo sapiens) (P11166 whole entry): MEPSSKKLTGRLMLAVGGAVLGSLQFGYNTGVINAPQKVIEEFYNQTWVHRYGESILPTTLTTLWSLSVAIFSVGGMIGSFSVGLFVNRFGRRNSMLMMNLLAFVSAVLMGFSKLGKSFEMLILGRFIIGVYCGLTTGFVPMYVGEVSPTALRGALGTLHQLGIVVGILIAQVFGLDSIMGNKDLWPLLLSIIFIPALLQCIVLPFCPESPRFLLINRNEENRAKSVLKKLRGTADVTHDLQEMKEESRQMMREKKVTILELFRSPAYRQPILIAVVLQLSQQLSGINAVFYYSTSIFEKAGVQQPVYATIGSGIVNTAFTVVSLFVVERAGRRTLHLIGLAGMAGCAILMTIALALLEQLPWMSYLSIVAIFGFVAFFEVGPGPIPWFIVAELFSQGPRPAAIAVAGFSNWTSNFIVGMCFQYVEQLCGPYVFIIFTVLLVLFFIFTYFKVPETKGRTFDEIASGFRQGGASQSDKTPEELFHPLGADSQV

A word on the inhibition: it is the drop in the measured response relative to a control, in per cent. In the case of `CCOC(=O)C1=C(C)N=c2sc(=Cc3cc(Cl)ccc3O)c(=O)n2C1c1ccc2c(c1)OCO2` (stereo not given), the results for the inhibition in test [1], in test [2] and in test [3] were 0.16%, 0.7% and 1.37%, respectively.
In the case of `CC(=O)c1ccc(N2C(=O)C3C(Cc4ccc(OC(C)(C)C)cc4)NC4(C(=O)N(Cc5ccc(C(C)(C)C)cc5)c5ccccc54)C3C2=O)cc1` (stereo not given), the values for the inhibition in test [1], in test [2] and in test [3] were 7.13%, 4.25% and 2.13%, respectively.
On to `CN1CCN(CCCN(Cc2ccc(-c3ccc(CNC4CCCC4)cc3)cc2)C(=O)CCC2CCCC2)CC1`, for which the inhibition in test [1] amounted to 76.5%; in test [2] it was 79.8%; in test [3], 5.69%.
With `O=C(NC1CC1c1ccccc1)N(CCCn1ccnc1)Cc1csc(-c2ccc(CNCc3ccccc3)cc2)n1` (stereo not given), the inhibition in test [1] worked out at 1.52%; in test [2], 1%; in test [3] it was 3.57%.
The corresponding values for `NC1CCN(Cc2ccc(-c3cccc(-c4nc5cc(F)ccc5[nH]4)c3)cc2)C1` (stereo not given) are 16.9%, 14.7% and 12.8%.
For `N#Cc1cccc(NC(=O)Nc2ccc3c(c2)CN(Cc2c[nH]c4ncccc24)C3)c1`, in that order: 6.66%, 7.47% and 3.37%.
Turning to `CC(C)NCc1ccc(-c2ccc(NC(=O)c3ccc(C#N)cc3)cc2)cc1`, the inhibition in test [1] was determined as 3.05%; in test [2], 3.73%; in test [3] it was 4.89%.
For `O=C(Nc1ccc2c(c1)CCN2C1CCN(Cc2ccc(O)cc2)C1)c1ccco1` (stereo not given), in that order: 0.95%, 2.04% and -0.34%.
On to `O=C(Nc1ccc(OC2CCN(Cc3ccccc3)CC2)c(Cl)c1)c1ccco1`, for which the inhibition is 8.6% in test [1], 10.1% in test [2] and 8.63% in test [3].
The corresponding values for `O=C(CCCCCCc1ccccc1)Nc1ccc2nc3c(c(NCc4ccccc4)c2c1)CCCC3` are -0.24%, 1.39% and -2.98%.
Regarding `Cc1cc2ncn(-c3nccc(NCc4ccc(F)c(C)c4)n3)c2cc1C`, the results for the inhibition in test [1], in test [2] and in test [3] were 4%, 4.86% and 2.52%, respectively.
Turning to `CCN(CC)/C(=N/C(=N)NCc1cccc(Cl)c1)NCCCCCCN/C(=N\C(=N)NCc1cccc(Cl)c1)N(CC)CC`, the figures for the inhibition in test [1], in test [2] and in test [3] were 4.23%, 4.83% and 2.27%, respectively.
Consider `Nc1nc(N)c2c(ccc3nn(Cc4cccnc4)cc32)n1`, for which the inhibition came out at 5.81% in test [1], 5.44% in test [2] and 4.81% in test [3].
Take `COc1cc2nc(N3CCC(CNC(=O)c4ccc(-c5ccc(C(=O)N(C)C)cc5OCCO)cc4)CC3)nc(N)c2cc1OC`: the inhibition in test [1] was -1.09%; in test [2], 2.24%; in test [3] it was 1.27%.
In the case of `COc1cc2nc(N3CCC(CCCC4CCNCC4)CC3)nc(NCc3ccccn3)c2cc1OC`, the values for the inhibition in test [1], in test [2] and in test [3] were 73.5%, 68.6% and 57.1%, respectively.
For `COC(=O)c1ccc2c(-c3nc4ccc(OC)cc4[nH]3)c[nH]c2c1`, in that order: 11.5%, 10.3% and 8.93%.
Regarding `O=[N+]([O-])c1ccc(Oc2ccccc2CNCC2CCN(CC3CCCCC3)CC2)cc1`, the inhibition in test [1] amounted to 13.6%; in test [2], 15.7%; in test [3], 7.15%.
With `CCCCCCNc1cc(C)nc2ccc(OC)cc12`, the inhibition in test [1] is 11.1%; in test [2], 11.4%; in test [3], 4.54%.
Turning to `Cc1ccc(C2(CN3CCC(NC(=O)c4cc[nH]n4)CC3)CCCCC2)cc1`, the inhibition in test [1] is 0.21%; in test [2], -1.4%; in test [3], -0.05%.
For `COc1ccc(C2CC(c3ccccc3)=NN2C(=O)c2ccc(Br)o2)cc1` (stereo not given), in that order: -0.17%, 0.43% and 0.09%.
As for `CCc1c(CCNCCCCCCNCCc2ccc(OC)c(OC)c2C)ccc(OC)c1OC`, the inhibition worked out at 10.2% in test [1], 9.23% in test [2] and 12.1% in test [3].
`COc1ccc2nccc([C@@H](O)CN3CCC(NCc4ccc5nsnc5c4)CC3)c2c1`: the inhibition is 0.12% in test [1], -1.13% in test [2] and -0.38% in test [3].
Turning to `CCOC(=O)CCCOc1c(OC)cc(Cc2cnc(N)nc2N)cc1OC`, the inhibition is -1.3% in test [1], -0.68% in test [2] and -2.34% in test [3].
For `O=C(NCc1cccc2ccccc12)[C@@H]1CCCN1C(=O)c1ccc(O)c(-c2ccc(Cl)c(Cl)c2)c1`, in that order: 3.99%, 2.59% and 1.99%.
For the compound `CSc1ccc(C=CC(=O)NC(=O)c2ccccc2O)cc1`, the inhibition in test [1] was determined as 1.32%; in test [2], 2.44%; in test [3] it was 1.41%.
`CCC1CN2CCc3c([nH]c4ccc(OC)cc34)C2CC1CC1NCCc2cc(OC)c(OC)cc21` (stereo not given): the inhibition was 3.04% in test [1], 3.2% in test [2] and 4.05% in test [3].
As to `CCN(CC)CCNc1ccnc2c3ccccc3n(C)c12`, the figures for the inhibition in test [1], in test [2] and in test [3] were -1.54%, 0.22% and -0.19%, respectively.
Consider `COc1ccc(Br)cc1/C=C/C(=O)Nc1ccc(C2CCN(C)CC2)cc1`, for which the inhibition in test [1] is 3.58%; in test [2], 3.16%; in test [3] it was 4.19%.
For `CCCNC(=O)C1Cc2c([nH]c3ccc(Br)cc23)C2(CCN(CCc3ccccc3)CC2)N1` (stereo not given), in that order: -1.4%, 0.12% and 1.33%.
For the compound `Cc1cc(C)c2nc(N3CCC(C(=O)NCCCN4CCC(N5CCCCC5)CC4)CC3)sc2c1`, the inhibition in test [1] stood at 1.45%; in test [2], 2.91%; in test [3], 0.65%.
With `CN1CCCc2cc(NC(=O)c3cc(-c4ccc(Cl)cc4)cs3)ccc2C1`, the inhibition in test [1] is 2.24%; in test [2] it was 0.77%; in test [3] it was 1.79%.
For the compound `COc1ccc(Cc2cnc(N)nc2N)cc1OCCCOc1ccccc1`, the inhibition in test [1] was -0.49%; in test [2] it was 0.92%; in test [3] it was -0.52%.
`CCCCCCC(C)c1cc(O)c2c(c1)OC(=O)CC2(CC)c1ccccn1` (stereo not given): the inhibition in test [1] stood at 1.55%; in test [2], 3.13%; in test [3] it was 1.77%.
On to `CC(C)Cn1cc(C2CCN(CCN3CCC(CNC(=O)c4ccc(NC(=O)c5cc(Cl)cc(Cl)c5)cc4)CC3)CC2)c2ccccc21`, for which the inhibition in test [1] came to 1.27%; in test [2] it was 4.22%; in test [3], 1.97%.
Regarding `CC(C)CCN1CCCN(Cc2ccc(C(=O)Nc3ccc(Cl)cc3)cc2)CC1`, the figures for the inhibition in test [1], in test [2] and in test [3] were 11.1%, 11.3% and 11.6%, respectively.
